Assay outcomes: PubChem BioAssay, National Center for Advancing Translational Sciences (NCATS)
HTT ATP protect = Huntington cell model cytoprotection by ATP luminescence; PC12 HTT-Q103 induced, cytoprotection, ATP luminescence, 40 h; Potency, µM (titrated, usually from 56.4 µM), for the others: cytoprotection (ATP increase), usual class: activators; actives 0.14% (n = 230,000); note: potency is the fitted concentration of half-maximal effect; % of control where 0% means no effect; nearly all actives have a fitted effect of over 45% in size
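Stable PC12 Q103-GFP cells in serum-supplemented, phenol red-free DMEM; induction by tebufenozide at 100 nM final; compound dose series; cell viability quantified luminescently from ATP.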
HttQ103 aggreg = reduces HttQ103-GFP aggregates in PC12 cells; PC12 HttQ103-GFP aggregates, Acumen cytometry, 40 h; AID 1688; Potency, µM (top dose mostly 46.1 µM), inactives show top-dose activity change, negative = inhibition, actives largely listed as inhibitors; actives 1.1% (n = 220,000); note: potency is the fitted concentration of half-maximal effect; % is set by controls: 0 for no effect and ±100 for the full control effect; nearly all actives have a fitted effect of over 60% in size
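Quantitative HTS on tebufenozide-induced (100 nM) PC12 cells stably expressing polyQ103 Huntingtin exon 1–GFP. Reduction of bright GFP aggregates, detected by laser scanning cytometry after lysis, identified actives across the titration.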
HPGD inh = inhibitors of human 15-hydroxyprostaglandin dehydrogenase (HPGD); Potency, µM, inactives show at the highest dose activity change, negative = inhibition, hits mostly inhibitors; actives 4.3% (n = 150,000); purified HPGD, NADH fluorescence kinetic, PGE2 substrate; AID 894; active = well fitted inhibition curve with a large enough effect, not every such curve was filed as active; inconclusive = small, poorly fitted or top-dose-only effect, or another doubt; inactive = no such curve, though single readings can be large or run the other way; note: potency is the fitted concentration of half-maximal effect; % is set by controls: 0 for no effect and ±100 for the full control effect
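NADH formation kinetics: reaction with 30 uM PGE2 and 1 mM NAD+ (final), 20 nM enzyme, Tris-HCl pH 8 with Tween 20, after 15 min compound preincubation at room temperature. Fluorescence change, last versus first of five reads.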
ALDH1A1 block = blocks purified human ALDH1A1 activity. actives 7.3% (n = 220,000). Purified ALDH1A1, NADH fluorescence, propionaldehyde substrate. P00352. AID 1030. Potency, µM (titrated, usually from 75.3 µM), for the others: at the highest dose activity, negative = inhibition, most hits filed as inhibitors; active = well fitted inhibition curve with a large enough effect, not every such curve was filed as active; inconclusive = small, poorly fitted or top-dose-only effect, or another doubt; inactive = no such curve, though single readings can be large or run the other way;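 note: potency is the fitted concentration of half-maximal effect; plate controls were no enzyme wells and a reference inhibitor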
Target sequence (P00352 whole entry, looked up): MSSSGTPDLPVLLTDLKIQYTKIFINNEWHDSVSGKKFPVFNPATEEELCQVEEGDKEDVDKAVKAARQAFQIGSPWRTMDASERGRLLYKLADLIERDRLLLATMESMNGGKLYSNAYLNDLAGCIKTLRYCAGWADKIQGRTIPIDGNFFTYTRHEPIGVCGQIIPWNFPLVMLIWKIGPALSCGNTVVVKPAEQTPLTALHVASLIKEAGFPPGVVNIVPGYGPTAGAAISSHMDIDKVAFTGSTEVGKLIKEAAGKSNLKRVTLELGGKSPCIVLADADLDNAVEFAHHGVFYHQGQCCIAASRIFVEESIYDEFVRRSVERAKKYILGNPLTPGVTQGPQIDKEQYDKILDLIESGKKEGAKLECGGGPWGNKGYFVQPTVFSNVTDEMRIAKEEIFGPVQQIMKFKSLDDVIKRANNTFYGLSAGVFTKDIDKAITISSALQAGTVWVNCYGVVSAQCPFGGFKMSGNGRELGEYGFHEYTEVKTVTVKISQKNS
RGS12 GoLoco inh = inhibitors of human Gai1-RGS12 GoLoco interaction (red fluorophore). P63096. Gai1:RGS12 GoLoco peptide FP, rhodamine, 10 min. Potency, µM (highest dose often 61.6 µM), for the others: at the highest dose activity, negative = inhibition, usual class: inhibitors. actives 0.44% (n = 230,000); active = well fitted inhibition curve with a large enough effect, not every such curve was filed as active; inactive = no such curve, though single readings can be large or run the other way; note: potency is the fitted concentration of half-maximal effect; % is set by controls: 0 for no effect and ±100 for the full control effect; nearly all actives have a fitted effect of over 30% in size
Target sequence (P63096 whole entry, looked up): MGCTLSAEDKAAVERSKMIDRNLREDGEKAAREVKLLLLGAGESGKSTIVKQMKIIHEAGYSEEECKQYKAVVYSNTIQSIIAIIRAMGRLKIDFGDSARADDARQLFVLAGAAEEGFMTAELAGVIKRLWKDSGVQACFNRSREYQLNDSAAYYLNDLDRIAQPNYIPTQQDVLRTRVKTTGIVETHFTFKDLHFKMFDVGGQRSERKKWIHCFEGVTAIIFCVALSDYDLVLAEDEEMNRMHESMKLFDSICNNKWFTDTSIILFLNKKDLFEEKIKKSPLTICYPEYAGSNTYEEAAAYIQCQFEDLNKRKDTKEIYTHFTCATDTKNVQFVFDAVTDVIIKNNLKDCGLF
PNC inhibitor = inhibitors of perinucleolar compartment assembly; activity change (PNC), negative = inhibition, % at 10 µM; PC3M PTB-GFP, PNC prevalence imaging, 16 h; hits give low values; actives 3.1% (n = 140,000); AID 2417;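 active = readout at or below -70, meaning at least 70% loss of cells showing the perinucleolar compartment, a nuclear body marking cancer cells; inconclusive = readout between -30 and a set limit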;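 note: plate controls were DMSO wells for no effect and camptothecin positive control wells for full effect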
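PC3M cells stably expressing PTB-GFP, 750–1000 cells/well, treated 16 h at 37 °C with compound (23 nl of library stock), in duplicate. After paraformaldehyde fixation and Hoechst stain, imaged at 20x; PNC prevalence scored by image analysis.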
Starred values were filed as active, the others as inactive; ? = inconclusive; nt = no result shown; ! = not confirmed by another sample; [ ] = another dose, or the depositor's remark. Hits are enriched below; roughly 11% of the tested compounds scored in any of these assays. Unless noted, calls come from the whole dose curve; as a rule, active = well fitted curve in the direction sought with a large enough effect; inconclusive = small, poorly fitted or top-dose-only effect, or another doubt; inactive = no such curve, though single readings can be large; an effect the other way counts as inactive or inconclusive.

SMILES	HTT ATP protect	HttQ103 aggreg	HPGD inh	ALDH1A1 block	RGS12 GoLoco inh	PNC inhibitor
COc1ccc(CNC(=O)C/C(C)=N/NC(=O)COc2ccc(C)cc2Br)cc1	-81.1%	10.5%	nt	10µM*	7.7%	nt
CCCS(=O)(=O)N1CCN(Cc2ccccc2[N+](=O)[O-])CC1	nt	nt	nt	8.91µM*	14.8%	nt
CC(C)C1Oc2ccccc2N(CC(=O)N(Cc2ccccn2)C2CC2)C1=O (centres undefined)	30.2%[10 µM]	-4.0%	-7.6%	3.6%	1.1%	-100.0*
CCN1CCN(C(C)C(=O)Nc2c(C)n(C)n(-c3ccccc3)c2=O)CC1 (centres undefined)	-4.0%	10.9%	-3.5%	22.4µM*	-7.3%	27.5
CCCC[C@@H](NC(=O)[C@@H](Cc1cn(C(=O)OC)c2ccccc12)NC(=O)[C@H](CC(C)(C)C)NC(=O)N1[C@H](C)CCC[C@@H]1C)C(=O)O	15.5%	nt	-0.1%	6.0%	1.1%	nt
COc1ccc2c(c1)O[C@H](c1ccc3c(c1)OCO3)[C@@H](OC(=O)NS(=O)(=O)c1ccc(F)cc1)C2=O	28.6%	nt	-6.9%	3.2%	3.2%	nt
Cc1ccc(/C=N/N2CCCCC2)o1	?	5.1%	nt	1.8%	4.9%	nt
COc1ccc(/C=C2\CN(Cc3ccccc3)C/C(=C\c3ccc(OC)cc3OC)C2=O)c(OC)c1	-68.2%	-15.5%	-13.6%	17.8µM*	-9.1%	18.4
NC(=O)C1=C[C@H](C2CCCCC2)C[C@H](OCc2ccc(CO)cc2)O1	-0.1%[10 µM]	-0.9%[9.22 µM]	nt	?	2.6%	nt
CCOC(=O)CSc1nc2ccccc2n1C(=O)OCC	27.4%	27.3%	-4.7%	6.5%	90.3%	16.8
Cc1nn(-c2ccccc2)c(C)c1/C=C/C(=O)OCC(=O)N(C)C1CCS(=O)(=O)C1 (centres undefined)	-51.5%[1.9 µM]	7.6%[9.22 µM]	nt	?	5.7%	nt
CC(=O)C1=C(C)NC(SCC(=O)c2ccc(Cl)cc2)=C(C#N)C1CC(C)C (centres undefined)	-10.7%	?	-20.9%	14.1µM*	-0.1%	2.5
CCn1cc(C(=O)Nc2ccc(C)c([N+](=O)[O-])c2)cn1	-2.6%[10 µM]	17.6%	-16.3%	?	9.1%	-86.6*
CCOC(=O)OCC1OC(C#Cc2ccc(F)cc2F)C=CC1OC(=O)OCC (centres undefined)	-4.6%[10 µM]	nt	nt	-4.9%[13.5 µM]	nt	nt
C=CCNC(=S)N1CCN(CCN=CC2=C(O)CC(c3ccc(Cl)cc3)CC2=O)CC1 (centres undefined)	-15.4%	-7.5%	nt	-15.0%	6.7%	nt
COc1ccc(OC)c(NC(=O)c2cccc(C)c2[N+](=O)[O-])c1	6.6%[10 µM]	4.2%[9.22 µM]	nt	?	12.8%	nt
Cc1ccc(NC(=O)Cn2cccc2)c(C)c1	-4.4%	22.3%	2.24µM*	-0.9%	13.2%	28.1
CCOC(=O)c1sc(NC(=O)C2CCC2)cc1C	0.1%[10 µM]	-4.2%	nt	?	5.7%	nt
O=C(CCc1ccccc1)Nc1cc2c(cc1Cl)OCCO2	nt	10.3%	?	1.6%	2.4%	-109.0*
O=C(CCl)Nc1cccc(Oc2ccccc2)c1	-5.5%	?	nt	0.282µM*	10.1%	nt
C=C(C)COc1ccc(-c2[nH]ncc2-c2ccccc2OC)c(O)c1	2.4%[0.074 µM]	-20.0%	-23.0%	25.1µM*	9.4%	-27.5
O=C1C=C(O)c2ccccc2C1=O	-64.7%	nt	?	15.8µM*	0.1%	nt
O=C(NC(=S)Nc1cccc2ncccc12)c1cccs1	-59.1%	22.9%	nt	?	3.9%	nt
Cc1cc(C)n(-c2ccc(C(=O)N3CCc4ccccc43)cc2)n1	-20.0%	-7.2%	-17.6%	7.1%	1.1%	-2.9
COc1cccc(NS(=O)(=O)c2ccc3c(c2)C2C=CCC2C(c2ccc(C(=O)O)cc2)N3)c1 (centres undefined)	nt	8.5%	-28.2%	20µM*	52.0%	23.3
SMILES	HTT ATP protect	HttQ103 aggreg	HPGD inh	ALDH1A1 block	RGS12 GoLoco inh	PNC inhibitor
NC(=O)c1cc[n+](CC(=O)c2ccc(NC(=O)c3ccccc3)cc2)cc1	-1.7%	27.2%	nt	4.47µM*	27.1%	nt
COc1ccc(C2C(C(=O)N3CCN(c4ccccc4F)CC3)c3ccccc3C(=O)N2C)cc1 (centres undefined)	-4.8%	6.3%	-7.4%	0.891µM*	7.3%	-25.2
C#CCCCO/N=C1/C[C@@H](O)[C@@H](O)[C@@H]2[C@@H]3C(=O)N([C@@H](C)c4ccccc4)C(=O)[C@H]3CC[C@H]12	-0.2%[10 µM]	nt	nt	10.1%[13.5 µM]	nt	nt
c1ccc(Cn2nnnc2C(c2cccs2)N2CCSCC2)cc1 (centres undefined)	7.9%[10 µM]	-0.1%	-12.7%	?	6.3%	225.0
COc1cc(/C=C2/NC(=O)N(Cc3ccccc3F)C2=O)ccc1O	-48.0%	27.0%	nt	6.31µM*	1.0%	nt
O=C(CC1Sc2ncnn2C1=O)Nc1ccc(Br)cc1 (centres undefined)	22.2%[10 µM]	-6.2%	15.8µM*	7.94µM*	-7.7%	0.7
O=C(O)c1cc(O)c2c(c1)C(=O)c1cc(O)cc(O)c1C2=O	-22.3%[10 µM]	-3.0%[9.22 µM]	14.1µM*	25.1µM*	13.5%	nt
O=C(CCN1C(=O)C2CC=C(Cl)CC2C1=O)NCc1ccco1 (centres undefined)	1.9%[0.074 µM]	-11.3%	-17.8%	22.4µM*	-7.7%	36.9
CCN(C)C(=O)Oc1cccc([C@H](C)N(C)C)c1	16.7%	25.4%	nt	nt	nt	nt
Cc1ccccc1/C(N)=N/OC(=O)N1c2ccccc2Sc2ccccc21	11.9%	-2.4%	17.8µM*	-0.1%	6.8%	-7.5
O=C1c2ccccc2NC2(CCCC2)N1O	-12.7%	14.6%[1.84 µM]	20µM*	1.1%	-5.6%	-107.7*
C=CCN1CCN(c2nc3ccccc3nc2C#N)CC1	-60.2%	nt	-5.2%	6.1%	7.9%	nt
N#Cc1cccc(-c2nc3cnc(N4CCOCC4)nc3n(Cc3ccc(F)cc3)c2=O)c1	10.5%	nt	nt	?	0.3%	nt
O=C(COC(=O)CCN1C(=O)c2ccccc2C1=O)Nc1ccc(S(=O)(=O)N2CCCC2)cc1	5.8%[4.97 µM]	1.2%	-13.8%	5.01µM*	10.6%	9.6
c1ccc(CCNc2nc(-c3ccccn3)cs2)cc1	-3.7%[10 µM]	33.7%[9.22 µM]	nt	31.6µM*	1.5%	nt
COc1ccc(/C=C/C2=CC(C)(C)NC(=S)N2)cc1	-15.1%	-4.1%	nt	5.62µM*	-1.6%	nt
CC(C)C(OC(=O)c1cccs1)C(=O)NCc1ccc2c(c1)OCO2 (centres undefined)	nt	nt	nt	-11.6%	-1.0%	nt
Cc1ccccc1Nc1cccc2nonc12	17.6%[10 µM]	23.1%	-18.2%	-3.9%	2.6%	-99.4*
COc1ccc(O[C@H]2C=C[C@@H](c3ccccc3)O[C@H]2CO/N=C2/[C@H]3O[C@@H]3[C@@H](O)[C@H]3[C@H]2CCn2c(=O)n(-c4ccccc4)c(=O)n23)cc1	-58.9%[10 µM]	nt	nt	?	nt	nt
C=C(C(=O)OCC)C(=O)c1ccccc1	nt	nt	-7.8%	14.1µM*	-8.4%	nt
CN(C(=O)CSc1nc2c(c(=O)[nH]1)CCC2)c1ccccc1	-1.3%	-12.3%	nt	-11.8%	-5.4%	nt
COC(=O)C(C)c1ccc(C(=O)c2cccs2)cc1 (centres undefined)	-1.5%	nt	14.1µM*	-1.5%	-1.2%	nt
COc1ccc(O)c(C(=O)c2cnn(C(=O)c3cc(C)oc3C)c2)c1	-12.0%	-4.3%	-15.2%	3.55µM*	-0.9%	13.3
CCN1C(=O)CS/C1=N\S(=O)(=O)c1ccc(Cl)cc1	-15.3%[10 µM]	15.0%	nt	4.9%	12.9%	nt
COc1ccccc1-c1cc(N(C)Cc2ccco2)ncn1	-60.0%	nt	nt	?	16.1%	nt
